Measurements taken from PubChem BioAssay AID2391 (Southern Research Specialized Biocontainment Screening …, 2010).
“And” between values parts separate entries of the source, which are not always exact repeats. Equal values may be shown once. Among all 310,000 compounds or so, about 410 (0.13%) were called active. Roughly 2% stayed inconclusive and do not appear here. No rule for the calls is given here. Only a sample is shown. Potency and affinity values are given separately.

Test: inhibition of RSV-induced cytopathic effect – HEp-2 cells, primary 10 µM value included (AID 2391)
Conditions: at 10 µM, active compounds read high

CPE inhibition, inactive:
COc1ccccc1C(=O)N(Cc1nc(-c2ccc(Cl)cc2)no1)C(C)C 2.22%
COc1ccc(Cl)cc1C(=O)N(Cc1nc(-c2cccc(C)c2)no1)C(C)C 10.2%
CC(C)NS(=O)(=O)c1ccc(CCC(=O)N2CCCC2)cc1 1.63%
CCC1CCCCN1C(=O)c1ccc2nc(Cc3ccc(OC)cc3)oc2c1 (configuration not stated) 20.7%
Cc1cccc(NC(=O)CNC(=O)CN2C(=O)NC3(CCCCC3C)C2=O)c1C (configuration not stated) -0.96%
CC1CCCCC12NC(=O)N(CC(=O)Nc1ccccc1-c1ccccc1)C2=O (configuration not stated) -0.96%
COc1ccc(C(=O)NCc2cc(C)nc3ccccc23)cc1OC 19%
CCOCCCNC(=O)C1CCN(Cc2cccc(OCc3ccccc3)c2)CC1 -0.9%
CCOC(=O)Cn1nnnc1C(CC)N(Cc1cc2ccc(C)cc2[nH]c1=O)C1CCCC1 (configuration not stated) 0%
CCOC(=O)Cn1nnnc1C(C(C)C)N(Cc1cc2c(C)cc(C)cc2[nH]c1=O)C1CCCC1 (configuration not stated) 9.34%
CN(Cc1ccccc1)C(=O)CN1C(=O)c2ccc([N+](=O)[O-])cc2C1=O 1.1%
N#CCCN(CCC#N)C(=O)COc1ccc(Cl)cc1Cl 2.86%
CC(=O)Nc1ccc(NC(=O)COc2ccc(Cl)cc2Cl)cc1 5.13%
CCOc1ccccc1NC(=O)Nc1ccc2c(c1)CCC2 7.85%
COc1ccc(NC(=O)Nc2ccc3c(c2)CCC3)c(OC)c1 3.19%
O=C(Cc1ccc(Br)cc1)NC1CCCc2ccccc21 (configuration not stated) 2.96%
COc1cc(C(=O)NCCC(=O)NC2CCCc3ccccc32)cc(OC)c1OC (configuration not stated) 0.19%
O=C(NC1CCCc2ccccc21)c1ccc(Br)cc1 (configuration not stated) 6.09%
O=C(CCl)NC1CCCc2ccccc21 (configuration not stated) -0.24%
O=c1c2ccccc2ncn1Cc1ccc(Cl)c(Cl)c1 3.3%
Cc1cc(C)[n+]2n1C(=O)C(c1ccccc1)=C2[O-] 3.89% and 3.76%
O=C(Nc1ccccc1SCC1CSc2nc3ccccc3c(=O)n21)c1ccccc1 (configuration not stated) 2.48%
O=c1c2ccccc2nc2n1C(CSc1ccccc1)CS2 (configuration not stated) 1.34%
Nc1ccccc1SCC1CSc2nc3ccccc3c(=O)n21 (configuration not stated) 2.42%
COc1cccc(SCC2CSc3nc4ccccc4c(=O)n32)c1 (configuration not stated) 7.09%
O=c1c2ccccc2nc2n1C(CSCc1ccc(Cl)cc1Cl)CS2 (configuration not stated) 5.16%
O=c1c2ccccc2nc2n1C(CSc1ccc(F)cc1)CS2 (configuration not stated) 2.75%
